Laboratory results taken from PubChem BioAssay (NCATS).
Values without a mark were called inactive. Inconclusive results are not listed. A call without a number means that no potency is given here. Calls of active or inactive are those of the source. Unless noted, calls follow the shape of the dose curve; as a rule, active = well fitted curve in the direction sought with a large enough effect; inconclusive = small, poorly fitted or top-dose-only effect, or another doubt; inactive = no such curve, though single readings can be large; an effect the other way counts as inactive or inconclusive.

Experiments:
[1] = molecular target: Cytochrome P450 1A2 (Homo sapiens) (UniProt P05177); assay: p450-cyp1a2 (AID 410; calls by dose curve)
Method in brief: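 Luminescent readout of luciferin formed from Luciferin-ME by human CYP1A2; data normalized against complete inhibition by 57 uM furafylline. Enzyme 20nM, substrate 100uM at Km, 100mM KPO4 buffer, 60 min reaction at room temperature.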

[2] = molecular target: Glucocorticoid receptor (Homo sapiens) (UniProt P04150); assay: GR-GFP Redistribution (AID 450;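 active = compounds whose dose series gives a full or clear partial fitted curve of increased nuclear translocation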; also: potency is read from the fitted curve at half-maximal effect); conditions: U2OS GR-GFP nuclear translocation, laser cytometry, 2 h
[3] = molecular target: Glucocorticoid receptor (Homo sapiens) (UniProt P04150); assay: GR-EFC Redistribution (AID 451; calls by dose curve; also: potency is read from the fitted curve at half-maximal effect); conditions: CHO-K1 GR-EFC translocation, beta-gal luminescence, 2 h
Method in brief: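 Translocation of GR-ED fusion to nuclear EA restores b-gal, read by luminescence after 1 h room-temperature detection. Engineered CHO-K1 biosensor cells, 1,000/well, exposed 2 h at 37 C to titrations up to 46 uM final.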

[4] = molecular target: Mitogen-activated protein kinase 10 (Mus musculus) (UniProt Q61831); assay: JNK3 AlphaScreen Assay (AID 530; active = well fitted curve in either direction with a large enough effect, not every such curve was filed as active;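 also: kinase came from lysate of stimulated human HepG2 cells; signal reports phosphorylation of biotinylated GST-cJun 1-79 at Ser73 with 10 µM ATP; series mostly up to about 57 µM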)
Method in brief: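 Compound titrations were preincubated 15 minutes at room temperature with substrate, antibody and pre-activated JNK3-containing HepG2 lysate. Reactions were started with 10 uM ATP and stopped with EDTA-containing bead buffer for AlphaScreen detection.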

[5] = molecular target: Cytochrome P450 2C19 (Homo sapiens) (UniProt P33261); assay: qHTS Assay for Inhibitors and Substrates of Cytochrome P450 2C19 (AID 899); also: nearly all actives have a fitted effect of over 60% in size
Method in brief: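 5nM enzyme + 10uM Luciferin-H EGE (=KM), 50mM KPO4; cpd pin-transferred, 10 min 37C; NADPH regen, 60 min 37C; stopped w/ luciferin detection reagent, 20 min; luminescence. Normalized to 57uM ketoconazole (AC100).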

[6] = molecular target: Ubiquitin carboxyl-terminal hydrolase 1 (Homo sapiens) (UniProt O94782); assay: Inhibitors of USP1/UAF1: Pilot qHTS (AID 504865);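 also: rhodamine fluorescence freed from ubiquitin-rhodamine substrate followed over time; top concentration of the series differs between compounds; nearly all actives have a fitted effect of over 35% in size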
Method in brief: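 Enzyme-free wells gave the negative control, while test wells held 1nM USP1/UAF1 preincubated with compound for 15 min at room temperature. Ub-Rho at 150nM final started the reaction, and fluorescence at 480/540 nm was recorded kinetically.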

[7] = molecular target: DNA dC->dU-editing enzyme APOBEC-3G (Homo sapiens) (UniProt Q9HC16); assay: qHTS for inhibitors of Vif-A3G interactions: Validation (AID 588379)
Method in brief: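 HeLa cells stably expressing Vif and A3G-eYFP, 700 cells/well, incubated overnight at 37 deg C, then exposed to compound overnight at 37 deg C. Inhibition of Vif-mediated degradation read as increased yellow fluorescence (Ex 488/Em 500-530) by laser-scanning cytometry.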

[8] = system: Zika virus NS2B-NS3 protease; assay: Primary screen GU AMC qHTS for Zika virus inhibitors (AID 1347154); also: nearly all actives have a fitted effect of over 70% in size; also: potency is read from the fitted curve at half-maximal effect
Method in brief: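 Fluorogenic AMC-substrate cleavage by noncovalent NS2B-NS3 protease complex (25 nM, pH 8.0 Tris buffer with Tween 20) followed for 15 minutes at room temperature (~20% conversion). Percent inhibition from ex340/em450 signal change, fitted by 4-parameter Hill equation.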

[9] = Primary qHTS for small molecule stabilizers of the endoplasmic reticulum resident proteome: Secreted ER Calcium Modulated Protein (SERCaMP) assay (AID 1508630)
Method in brief: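 GLuc-SERCaMP-expressing SH-SY5Y cells, pretreated 16 h with compound, are challenged with thapsigargin to empty ER calcium stores; after 4 h, coelenterazine is added directly to the medium and luminescence is imaged.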

[10] = molecular target: DNA repair nuclease/redox regulator APEX1 (Homo sapiens) (UniProt P27695); assay: qHTS Validation Assay for Inhibitors of the Human Apurinic/apyrimidinic Endonuclease 1 (APE1) (AID 1705;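 also: TAMRA fluorescence gain over two minutes as APE1 cuts a quenched THF abasic duplex; series mostly up to about 57 µM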)
Method in brief: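 Substrate: 50 nM final fluorophore/quencher THF-abasic duplex. Enzyme preincubated with compounds 15 min, RT. Progress derived from fluorescence difference, third minus first kinetic read.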

[11] = Counterscreen for APE1 Inhibitors: Fluorescent Dye Displacement Validation Assay (AID 1707)
Method in brief: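 ThO 250 nM + dsDNA 50 nM (THF abasic site, 5'-TAMRA), Tris-HCl pH7.5/50mM NaCl/2 mM MgCl2/0.01% Tween-20; compounds pin-transferred; ex 480/em 540 nm endpoint. Neutral = no compound; no-DNA ThO wells = negative control.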

[12] = molecular target: Endonuclease 4 (Escherichia coli (strain K12)) (UniProt P0A6C1); assay: Counterscreen for APE1 Inhibitors: qHTS Validation Assay for Inhibitors of Endonuclease IV (AID 1708)
Method in brief: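 qHTS concentration-response format; LOPAC1280 tested under APE1-screen conditions. 2 nM enzyme, 15 min compound preincubation at RT, then 50 nM TAMRA/BHQ-2 abasic substrate; kinetic fluorescence read, three reads at 60 s intervals.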

[13] = qHTS for differential inhibitors of proliferation of Plasmodium falciparum line 7G8 (AID 1815);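 also: potency is read from the fitted curve at half-maximal effect; parasite growth measured after three days of incubation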
[14] = qHTS for differential inhibitors of proliferation of Plasmodium falciparum line GB4 (AID 1816); conditions: Potency: Plasmodium falciparum GB4 proliferation inhibition;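 also: potency is read from the fitted curve at half-maximal effect; parasite growth measured after 72 h incubation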
[15] = qHTS for differential inhibitors of proliferation of Plasmodium falciparum line 3D7 (AID 1876); also: potency is read from the fitted curve at half-maximal effect
[16] = qHTS for differential inhibitors of proliferation of Plasmodium falciparum line D10 (AID 1877);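 also: potency is read from the fitted curve at half-maximal effect; parasites grown with compound for 72 h before DNA staining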
[17] = qHTS for differential inhibitors of proliferation of Plasmodium falciparum line Dd2 (AID 1882); conditions: Potency: Plasmodium falciparum Dd2 proliferation inhibition; also: potency is read from the fitted curve at half-maximal effect; nearly all actives have a fitted effect of over 65% in size
Method in brief: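 Dd2-infected erythrocytes (0.3% parasitemia, 2.5% hematocrit final) incubated with compound 72 h at 37 C, 5% CO2; lysed with saponin/Triton buffer containing SYBR Green I, incubated overnight in the dark, then read by fluorescence (485/535 nm). Normalized to 0.29 uM artemisinin and DMSO.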

[18] = qHTS for differential inhibitors of proliferation of Plasmodium falciparum line W2 (AID 1883); conditions: Potency: Plasmodium falciparum W2 proliferation inhibition;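 also: potency is read from the fitted curve at half-maximal effect; parasites grown with compound for 72 h before lysis and staining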
[19] = qHTS for differential inhibitors of proliferation of Plasmodium falciparum line HB3 (AID 1886); conditions: Potency: Plasmodium falciparum HB3 proliferation inhibition;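 also: potency is read from the fitted curve at half-maximal effect; parasites grown with compound for 72 h before SYBR Green readout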
[20] = molecular target: Ferritin light chain (Equus caballus) (UniProt P02791); assay: qHTS Validation Assay for Identification of Novel General Anesthetics (AID 2323); also: series mostly up to about 77 µM
Method in brief: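 Normalized fluorescence response, scaled between free 1-AMA and 1-AMA/apoferritin complex, fitted to a four-parameter Hill equation for concentration-effect values. Binding mix: 10 uM horse-spleen apoferritin, 50% saturated 1-AMA in PBS; read 380/535 nm after 10 min.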

[21] = molecular target: ATP-dependent DNA helicase Q1 (Homo sapiens) (UniProt P46063); assay: qHTS Validation Assay for Inhibitors of RecQ-Like Dna Helicase 1 (RECQ1) (AID 2353)
Method in brief: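 50 nM RECQ1T1 preincubated 15 min with compound in Tris pH 8.0 buffer with MgCl2, DTT, Tween-20 and 2.5 ug/ml poly(dI-dC); started with 200 nM TAMRA/BHQ-2 forked duplex and 2 mM ATP. Unwinding read as fluorescence (525/598 nm), two reads 2 h apart.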

[22] = molecular target: RecQ-like DNA helicase BLM (Homo sapiens) (UniProt P54132); assay: qHTS Validation Assay for Inhibitors of Bloom's syndrome helicase (BLM) (AID 2364)
Method in brief: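 Forked 20-bp duplex substrate (200 nM, TAMRA/BHQ-2) plus 2 mM ATP added after 15 min compound preincubation with 50 nM enzyme, pH 8.0, poly(dI-dC) 2.5 ug/ml. Strand separation followed by fluorescence (525/598 nm) over 2 h, normalized to enzyme-free and DMSO controls.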

[23] = Validation screen for inhibitors of Lassa infection (AID 463096; calls by dose curve)
[24] = Quantitative high throughput screen for delayed death inhibitors of the malarial parasite plastid, 48 hour incubation (AID 488752); also: potency is read from the fitted curve at half-maximal effect; nearly all actives have a fitted effect of over 65% in size
Method in brief: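 Readout is firefly luciferase luminescence from a reporter integrated into the parasite genome, with lower signal taken as inhibited growth. Infected red cells (0.1% parasitemia, 2% hematocrit final) are cultured with compound for one 48 h cycle at 37 C.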

[25] = molecular target: M-phase phosphoprotein 8 (Homo sapiens) (UniProt Q99549); assay: qHTS Validation Assay for Inhibitors for MPP8 Chromodomain Interactions with Methylated Histone Tails (AID 488949); also: potency is read from the fitted curve at half-maximal effect; nearly all actives have a fitted effect of over 55% in size
Method in brief: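 Chemiluminescent proximity assay: histidine-tag capture via nickel acceptor beads, biotin peptide via streptavidin donor beads. Protein and peptide each at 50 nM, pH 7.4, with 30 min incubations at room temperature for complex formation, compound exposure and bead binding.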

[26] = molecular target: Transient receptor potential cation channel subfamily V member 1 (Homo sapiens) (UniProt Q8NER1); assay: HTS Assay for Compounds that Act as Enhancers of the Vanilloid Receptor 1 (AID 488979)
Method in brief: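 Calcium influx kinetics via Fluo-8 (480/520 nm) in TRPV1-expressing cells, 2000/well cultured overnight at 35.5C. Compound-alone read 3 min (agonist phase), followed by EC20 capsaicin challenge for 2 min (enhancer phase).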

[27] = molecular target: Thyrotropin receptor (Homo sapiens) (UniProt P16473); assay: qHTS Assay for Antagonists of the Thyroid Stimulating Hormone Receptor (AID 488980); also: series mostly up to about 58 µM
Method in brief: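 Inhibition of TSH-stimulated cAMP accumulation was quantified by homogeneous time-resolved FRET in TSHR-transfected HEK293 cells. Agonist: TSH, 4 nM final (EC80).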

[28] = molecular target: Thyrotropin-releasing hormone receptor (Homo sapiens) (UniProt P34981); assay: qHTS for Small Molecule Agonists and Allosteric Enhancers of Human TRH Receptor: Validation Screen for Agonists (AID 493127;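 active = calcium activation more than 3 SD above the typical response in the agonist read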;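 also: intracellular calcium rise by fluo-8 fluorescence before TRH EC20 addition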); conditions: TRH receptor agonist cell assay; at 2 µM; active compounds read high
Method in brief: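 Cells 2000/well, 10% FCS, 18 h 33.5C/5% CO2 → fluo-8 Ca dye, RT 30 min–1.5 h → FDSS baseline 10 × 1 s → compound added → 230 cycles (1 s/cycle) agonist mode. TRH controls.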

[29] = molecular target: Galactokinase (Homo sapiens) (UniProt P51570); assay: qHTS Validation Assay for Inhibitors of Human Galactokinase (GALK) (AID 493189)
Method in brief: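 Enzyme activity is inferred from ATP consumption: human GALK phosphorylates galactose (100 uM) using 35 uM ATP for 1 h at room temperature, and luciferase-based Kinase-Glo Plus reports unconsumed ATP.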

Sequence of Glucocorticoid receptor (Homo sapiens) (P04150 whole entry, looked up, the tested form may be a part): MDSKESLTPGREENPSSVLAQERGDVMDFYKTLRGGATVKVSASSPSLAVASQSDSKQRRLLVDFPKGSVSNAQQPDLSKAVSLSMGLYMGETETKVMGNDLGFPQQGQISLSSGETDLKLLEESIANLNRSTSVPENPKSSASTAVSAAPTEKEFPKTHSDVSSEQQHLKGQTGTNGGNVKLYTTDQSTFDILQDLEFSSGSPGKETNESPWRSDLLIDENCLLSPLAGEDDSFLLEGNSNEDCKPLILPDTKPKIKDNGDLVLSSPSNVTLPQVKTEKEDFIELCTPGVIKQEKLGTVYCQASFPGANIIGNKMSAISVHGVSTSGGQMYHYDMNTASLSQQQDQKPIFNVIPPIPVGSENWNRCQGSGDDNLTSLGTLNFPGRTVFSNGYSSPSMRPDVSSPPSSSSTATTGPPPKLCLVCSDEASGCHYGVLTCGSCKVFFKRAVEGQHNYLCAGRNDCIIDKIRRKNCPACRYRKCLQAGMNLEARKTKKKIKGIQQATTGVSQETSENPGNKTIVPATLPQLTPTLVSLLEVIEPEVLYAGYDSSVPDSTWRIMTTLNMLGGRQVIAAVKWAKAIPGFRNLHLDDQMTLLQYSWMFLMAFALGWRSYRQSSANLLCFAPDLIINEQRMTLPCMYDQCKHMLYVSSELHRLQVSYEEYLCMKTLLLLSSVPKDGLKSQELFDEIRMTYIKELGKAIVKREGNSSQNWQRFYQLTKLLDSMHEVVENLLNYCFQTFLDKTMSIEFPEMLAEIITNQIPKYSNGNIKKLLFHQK
Sequence of Ubiquitin carboxyl-terminal hydrolase 1 (Homo sapiens) (O94782 whole entry, looked up): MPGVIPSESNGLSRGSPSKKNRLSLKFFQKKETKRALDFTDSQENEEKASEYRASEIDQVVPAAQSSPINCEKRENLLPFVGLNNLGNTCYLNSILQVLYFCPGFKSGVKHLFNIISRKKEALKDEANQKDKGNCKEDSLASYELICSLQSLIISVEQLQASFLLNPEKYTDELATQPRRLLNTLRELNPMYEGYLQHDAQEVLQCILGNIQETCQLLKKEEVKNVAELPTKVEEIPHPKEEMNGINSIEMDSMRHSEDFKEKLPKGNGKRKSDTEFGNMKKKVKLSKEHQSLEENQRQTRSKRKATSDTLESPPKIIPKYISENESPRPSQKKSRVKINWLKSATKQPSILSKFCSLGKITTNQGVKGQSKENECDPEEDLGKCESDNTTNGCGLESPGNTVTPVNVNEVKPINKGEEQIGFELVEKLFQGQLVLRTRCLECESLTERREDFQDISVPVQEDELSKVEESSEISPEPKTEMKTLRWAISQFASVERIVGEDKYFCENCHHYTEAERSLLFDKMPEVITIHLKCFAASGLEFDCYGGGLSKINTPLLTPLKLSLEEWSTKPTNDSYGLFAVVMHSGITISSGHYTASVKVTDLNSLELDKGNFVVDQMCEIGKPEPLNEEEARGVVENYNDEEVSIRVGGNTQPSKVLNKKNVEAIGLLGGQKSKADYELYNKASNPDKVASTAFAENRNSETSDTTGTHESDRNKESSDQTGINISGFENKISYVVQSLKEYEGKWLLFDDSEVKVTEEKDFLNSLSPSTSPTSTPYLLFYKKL
Sequence of M-phase phosphoprotein 8 (Homo sapiens) (Q99549 whole entry, looked up): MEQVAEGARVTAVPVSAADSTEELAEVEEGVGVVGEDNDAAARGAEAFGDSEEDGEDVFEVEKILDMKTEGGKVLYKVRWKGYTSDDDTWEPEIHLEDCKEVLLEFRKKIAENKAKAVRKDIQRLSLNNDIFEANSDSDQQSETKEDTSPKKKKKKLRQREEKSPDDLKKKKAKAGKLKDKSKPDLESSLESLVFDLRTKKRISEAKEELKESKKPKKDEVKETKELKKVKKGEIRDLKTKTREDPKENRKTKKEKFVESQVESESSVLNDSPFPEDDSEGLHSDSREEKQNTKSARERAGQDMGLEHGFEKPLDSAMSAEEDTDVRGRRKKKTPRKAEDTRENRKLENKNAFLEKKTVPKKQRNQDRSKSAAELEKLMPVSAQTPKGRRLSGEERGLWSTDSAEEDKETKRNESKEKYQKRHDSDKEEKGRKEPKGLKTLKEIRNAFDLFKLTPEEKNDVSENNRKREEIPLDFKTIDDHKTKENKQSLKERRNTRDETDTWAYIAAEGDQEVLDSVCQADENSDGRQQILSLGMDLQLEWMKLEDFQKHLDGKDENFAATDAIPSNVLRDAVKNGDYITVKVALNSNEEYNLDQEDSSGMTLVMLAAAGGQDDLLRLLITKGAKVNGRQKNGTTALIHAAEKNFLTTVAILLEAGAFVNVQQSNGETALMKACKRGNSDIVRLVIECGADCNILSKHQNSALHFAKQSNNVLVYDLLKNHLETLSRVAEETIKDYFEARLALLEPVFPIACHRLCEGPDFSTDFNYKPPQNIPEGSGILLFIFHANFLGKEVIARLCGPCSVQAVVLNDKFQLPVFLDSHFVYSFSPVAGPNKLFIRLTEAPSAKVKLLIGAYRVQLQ
Sequence of DNA repair nuclease/redox regulator APEX1 (Homo sapiens) (P27695 whole entry, looked up): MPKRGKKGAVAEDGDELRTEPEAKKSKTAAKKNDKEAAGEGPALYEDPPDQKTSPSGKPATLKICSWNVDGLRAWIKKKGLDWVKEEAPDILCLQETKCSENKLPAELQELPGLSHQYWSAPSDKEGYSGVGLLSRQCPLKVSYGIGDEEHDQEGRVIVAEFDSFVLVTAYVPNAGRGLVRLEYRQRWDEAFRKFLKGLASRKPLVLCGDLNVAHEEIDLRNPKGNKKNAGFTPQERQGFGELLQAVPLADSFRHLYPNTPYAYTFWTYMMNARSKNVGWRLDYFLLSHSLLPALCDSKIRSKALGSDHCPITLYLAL
Sequence of ATP-dependent DNA helicase Q1 (Homo sapiens) (P46063 whole entry, looked up): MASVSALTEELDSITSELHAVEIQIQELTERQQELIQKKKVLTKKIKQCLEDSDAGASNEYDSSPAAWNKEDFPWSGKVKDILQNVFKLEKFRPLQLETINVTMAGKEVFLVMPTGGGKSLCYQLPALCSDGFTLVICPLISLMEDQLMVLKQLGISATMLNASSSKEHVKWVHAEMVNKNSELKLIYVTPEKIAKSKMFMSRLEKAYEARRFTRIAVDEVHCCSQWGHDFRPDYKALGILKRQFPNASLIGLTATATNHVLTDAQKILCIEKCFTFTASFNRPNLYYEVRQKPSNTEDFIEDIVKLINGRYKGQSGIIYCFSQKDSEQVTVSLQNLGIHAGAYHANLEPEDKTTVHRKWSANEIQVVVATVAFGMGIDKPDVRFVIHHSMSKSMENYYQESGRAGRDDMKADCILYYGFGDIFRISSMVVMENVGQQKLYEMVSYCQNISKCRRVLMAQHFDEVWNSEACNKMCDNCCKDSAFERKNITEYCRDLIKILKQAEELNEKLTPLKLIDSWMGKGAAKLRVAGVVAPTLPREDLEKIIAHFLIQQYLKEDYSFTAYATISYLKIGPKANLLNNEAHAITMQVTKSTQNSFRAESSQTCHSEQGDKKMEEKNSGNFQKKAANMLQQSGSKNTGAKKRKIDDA
Sequence of DNA dC->dU-editing enzyme APOBEC-3G (Homo sapiens) (Q9HC16 whole entry, looked up): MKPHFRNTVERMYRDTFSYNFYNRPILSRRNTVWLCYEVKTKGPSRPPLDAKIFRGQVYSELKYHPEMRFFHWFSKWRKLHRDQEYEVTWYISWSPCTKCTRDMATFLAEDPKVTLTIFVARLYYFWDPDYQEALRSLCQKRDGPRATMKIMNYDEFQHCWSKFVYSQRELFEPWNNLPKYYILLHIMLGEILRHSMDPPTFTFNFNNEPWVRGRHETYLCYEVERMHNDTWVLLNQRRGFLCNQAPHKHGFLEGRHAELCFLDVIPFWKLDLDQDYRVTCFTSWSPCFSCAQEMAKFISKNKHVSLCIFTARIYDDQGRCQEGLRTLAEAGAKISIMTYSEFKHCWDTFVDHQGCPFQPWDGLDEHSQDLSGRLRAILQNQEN
Sequence of Thyrotropin-releasing hormone receptor (Homo sapiens) (P34981 whole entry, looked up): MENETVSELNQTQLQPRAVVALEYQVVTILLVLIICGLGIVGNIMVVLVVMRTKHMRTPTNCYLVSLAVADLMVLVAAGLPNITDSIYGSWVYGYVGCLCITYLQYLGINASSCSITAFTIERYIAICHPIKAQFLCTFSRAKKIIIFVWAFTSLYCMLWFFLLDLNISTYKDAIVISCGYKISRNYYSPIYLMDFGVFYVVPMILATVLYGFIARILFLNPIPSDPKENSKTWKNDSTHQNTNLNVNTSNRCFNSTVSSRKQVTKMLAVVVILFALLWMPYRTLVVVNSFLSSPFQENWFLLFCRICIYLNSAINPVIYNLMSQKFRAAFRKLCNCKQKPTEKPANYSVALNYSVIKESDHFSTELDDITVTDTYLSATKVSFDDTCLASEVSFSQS
Sequence of Thyrotropin receptor (Homo sapiens) (P16473 whole entry, looked up): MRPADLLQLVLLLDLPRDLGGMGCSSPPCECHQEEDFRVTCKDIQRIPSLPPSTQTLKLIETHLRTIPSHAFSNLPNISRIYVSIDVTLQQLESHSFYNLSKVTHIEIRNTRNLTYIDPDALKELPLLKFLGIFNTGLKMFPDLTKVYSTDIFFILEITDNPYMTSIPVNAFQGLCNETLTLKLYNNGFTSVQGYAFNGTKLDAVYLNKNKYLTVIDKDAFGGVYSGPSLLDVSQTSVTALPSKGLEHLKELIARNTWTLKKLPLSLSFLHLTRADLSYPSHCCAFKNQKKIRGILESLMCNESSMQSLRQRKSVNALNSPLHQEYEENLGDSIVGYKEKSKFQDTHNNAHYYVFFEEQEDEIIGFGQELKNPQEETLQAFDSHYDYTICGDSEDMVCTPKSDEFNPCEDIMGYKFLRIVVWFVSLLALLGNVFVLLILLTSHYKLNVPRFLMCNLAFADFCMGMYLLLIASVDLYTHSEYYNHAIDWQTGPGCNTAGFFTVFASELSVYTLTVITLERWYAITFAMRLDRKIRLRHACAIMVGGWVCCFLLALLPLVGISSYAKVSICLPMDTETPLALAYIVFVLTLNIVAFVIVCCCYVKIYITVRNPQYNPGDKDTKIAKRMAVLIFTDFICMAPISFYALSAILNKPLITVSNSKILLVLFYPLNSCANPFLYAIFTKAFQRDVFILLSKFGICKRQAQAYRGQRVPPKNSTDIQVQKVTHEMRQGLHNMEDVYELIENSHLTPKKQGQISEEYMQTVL

## C/C(=C\C=C/[C@@H](C)C(=O)O)[C@H]1CN[C@H](C(=O)O)[C@@H]1CC(=O)O
[1]
  Potency: inactive
[2]
  Potency: > 46 µM
[3]
  Potency: > 46 µM
[4]
  outcome: inactive
[5]
  Potency: inactive
[6]
  Potency: inactive
[7]
  Potency: inactive
[8]
  Potency: inactive
[9]
  Potency: inactive

## CN1CCc2cc(O)cc3c2C1Cc1ccc(O)c(O)c1-3 (stereo unspecified)
[10]
  Potency: inactive
[11]
  Potency: inactive
[12]
  outcome: inactive
[13]
  Potency: 8.91 µM (active)
[14]
  Potency: 8.91 µM (active)
[15]
  Potency: 11.2 µM (active)
[16]
  Potency: 12.6 µM (active)
[17]
  Potency: 8.91 µM (active)
[18]
  Potency: 6.31 µM (active)
[19]
  Potency: 12.6 µM (active)
[20]
  outcome: inactive
[21]
  Potency: inactive
[22]
  Potency: inactive
[23]
  Potency: inactive
[24]
  Potency: 18.5 µM (active)
[25]
  Potency: 22.4 µM (active)
[26]
  outcome: inactive
[27]
  outcome: inactive
[28]
  activation: 1.44%
[29]
  outcome: inactive
[8]
  Potency: 18.9 µM (active)
[9]
  Potency: inactive
